Experimental data: PubChem BioAssay (NCATS)
Results filed as inconclusive are left out. Where a call stands in place of a potency, no number is given. The source made the active and inactive calls. Calls come from the whole dose curve; as a rule, active = well fitted inhibition curve with a large enough effect in the repeat runs; inconclusive = weak or mixed curves; inactive = flat fitted curve, though single readings scatter.

biological target: Cytochrome P450 2D6 (Homo sapiens) (UniProt P10635); assay: Cytochrome P450 family 2 subfamily D member 6 (CYP2D6) small molecule antagonists: luciferase biochemical (cell-free) qHTS assay (AID 1645840); details: P450-Glo CYP2D6 enzyme, luciferin luminescence, 1 h; series mostly up to 57.4 µM; note: nearly all actives have a fitted effect of over 55% in size
Sequence (P10635 whole entry, looked up): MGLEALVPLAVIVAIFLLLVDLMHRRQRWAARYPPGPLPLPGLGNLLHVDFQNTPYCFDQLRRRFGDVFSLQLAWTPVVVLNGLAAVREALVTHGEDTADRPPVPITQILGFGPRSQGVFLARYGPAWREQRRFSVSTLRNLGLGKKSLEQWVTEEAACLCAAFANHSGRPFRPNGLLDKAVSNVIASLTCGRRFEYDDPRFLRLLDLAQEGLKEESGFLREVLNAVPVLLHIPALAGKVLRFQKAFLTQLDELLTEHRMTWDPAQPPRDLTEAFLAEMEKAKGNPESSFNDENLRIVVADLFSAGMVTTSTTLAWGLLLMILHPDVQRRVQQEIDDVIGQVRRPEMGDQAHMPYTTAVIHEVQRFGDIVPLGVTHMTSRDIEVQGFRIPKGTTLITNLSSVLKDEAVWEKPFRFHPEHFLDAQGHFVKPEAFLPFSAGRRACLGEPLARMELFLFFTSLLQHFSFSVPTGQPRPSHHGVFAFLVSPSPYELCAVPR
Summary of the method: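 P450-Glo CYP2D6 system: proluciferin substrate converted by enzyme to luciferin, read by luminescence proportional to activity. Enzyme-substrate mix with compound 10 min at room temperature, then NADPH regeneration 1 h before detection reagent.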
Potency is the fitted concentration of half-maximal effect.

| Compound | Potency |
| --- | --- |
| CC(=O)O[C@@H]1CC2C3CCc4cc(OC(=O)c5ccccc5)ccc4C3CCC2(C)[C@H]1OC(C)=O (stereo partly drawn) | inactive |
| CN1C(CSCC(F)(F)F)Nc2cc(Cl)c(S(N)(=O)=O)cc2S1(=O)=O (stereo not drawn) | inactive |
| O=C(O)c1ccc(OCCN2CCCCC2)cc1 | inactive |
| CC(=O)OC[C@H]1O[C@@H](OC(C)=O)[C@H](OC(C)=O)[C@@H]1OC(C)=O | inactive |
| CC(=O)OCC(=O)[C@@]1(O)[C@H](OC(C)=O)C[C@H]2[C@@H]3CCC4=CC(=O)C=C[C@]4(C)[C@@]3(F)[C@@H](O)C[C@@]21C | inactive |
| Cc1[nH]cnc1-c1ccc(Cl)cc1 | 17.4 µM (active) |
| O=P(O)(O)OCC(O)CO (stereo not drawn) | inactive |
| CN(C)CCCOC1(Cc2ccccc2)CCCCCC1 | 2.19 µM (active) |
| Cc1ccc(C(C)OC(=O)C2(C)CCC(C(=O)O)C2(C)C)cc1 (stereo not drawn) | inactive |
| COC(=O)CCCCC(CCSS/C(CCO)=C(\C)N(C=O)Cc1cnc(C)nc1N)SC(C)=O (stereo not drawn) | inactive |
| N#C/C(=C1/SC[C@@H](c2ccc(Cl)cc2Cl)S1)n1ccnc1 | 0.0871 µM (active) |
| Cc1cnc(NS(=O)(=O)c2ccc(N)cc2)nc1 | inactive |
| CCO[C@H](Cc1ccc(OCCc2ccc(OS(C)(=O)=O)cc2)cc1)C(=O)O | inactive |
| OC[C@]1(O)OC[C@@H](O)[C@H](O)[C@@H]1O | inactive |
| CO/N=C(\C(=O)O)c1csc(NC(=O)CCl)n1 | inactive |
| CN(C)CCN1CCN(c2cccc(Cl)c2)C1=O | 15.5 µM (active) |
| CC(=O)c1ccc(O)c(C(N)=O)c1 | inactive |
| CN1C(=O)c2ccccc2C1=O | inactive |
